Source: PubChem BioAssay (Tox21)
Where “and” joins values, the source holds several entries; their conditions need not be identical. Identical values can stand only once. Results filed as inconclusive are left out. The source holds several records for some structures; these can differ, active in one and inactive in another. Calls of active or inactive are those of the source. Unless noted, the call rests on the fitted dose curve; in most records, active means well fitted curve in the direction sought with a large enough effect in the repeat runs; inconclusive means weak or mixed curves; inactive means no such curve, though single readings can be large; an effect the other way counts as inactive or inconclusive.

Experiments:
[1] = qHTS assay to identify small molecule agonists of the sonic hedgehog signaling (Shh) pathway (AID 1259368; calls by dose curve;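 further: NIH/3T3-derived 3T3Gli1-Luc cells carrying a stable Gli1-driven firefly luciferase reporter; series mostly up to about 92 µM; nearly all actives have a fitted effect of over 15% in size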)
Summary of the method: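 Following a 24 hr incubation with DMSO-dissolved compounds at 37 C, 5% CO2, Gli1-Luc NIH/3T3-derived cells received luciferase reagent for 30 min at room temperature prior to luminescence measurement.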

[2] = qHTS assay to identify small molecule antagonists of the sonic hedgehog signaling (Shh) pathway (AID 1259369; calls by dose curve; further: nearly all actives have a fitted effect of over 45% in size; further: potency means the concentration at half of the fitted maximal effect)
Summary of the method: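 Read-out is luminescence from a firefly luciferase gene controlled by the Gli1 response element, in 3T3Gli1-Luc cells pre-incubated 4hr then exposed to compounds and conditioned medium for 24hr.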

[3] = target: Estrogen receptor beta (Homo sapiens) (UniProt Q92731); assay: qHTS assay to identify small molecule agonists of the estrogen receptor beta (ER-beta) signaling pathway (AID 1259377; active means well fitted activation curve with a large enough effect in the signal ratio in the repeat runs, not every such curve was filed as active; the % refers to the signal ratio)
Summary of the method: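 ER-beta-UAS-bla HEK293T cells in medium with 2% charcoal-stripped FBS were exposed to compounds for 16 h at 37C. Beta-lactamase reporter activity was read as fluorescence after 2 h with LiveBLAzer B/G FRET substrate at room temperature.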

[4] = target: Estrogen receptor beta (Homo sapiens) (UniProt Q92731); assay: qHTS assay to identify small molecule antagonists of the estrogen receptor beta (ER-beta) signaling pathway (AID 1259378; active means well fitted inhibition curve with a large enough effect in the signal ratio in the repeat runs, not every such curve was filed as active; the % refers to the signal ratio)
Summary of the method: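 ER-beta-UAS-bla HEK293T cells in 2% charcoal-stripped FBS medium treated with compound plus 1nM final 17-beta-estradiol for 16 hr at 37C. Beta-lactamase reporter read by FRET substrate fluorescence after 2 hours at room temperature.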

[5] = qHTS assay to identify small molecule agonists of the androgen receptor (AR) signaling pathway in the presence of an antagonist - cell viability counter screen (AID 1259379); further: nearly all actives have a fitted effect of over 25% in size; further: potency means the concentration at half of the fitted maximal effect
Summary of the method: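 Each compound was tested at 15 concentrations on MDA-kb2 cells in the presence of 3.0uM nilutamide. Viability was measured by CellTiter-Fluor fluorescence after a 16 hr incubation at 37C in a CO2-free atmosphere.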

[6] = qHTS assay to identify small molecule agonists of the estrogen receptor beta (ER-beta) signaling pathway - cell viability counter screen (AID 1259380); further: nearly all actives have a fitted effect of over 30% in size
Summary of the method: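 Compounds dissolved in DMSO were pin-transferred onto ER-beta-UAS-bla HEK293T cells that had settled 6 hr, and exposure ran 16 hr at 37C. Following the reporter read, CellTiter-Glo luminescence after 30 min at room temperature indicated cytotoxicity.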

[7] = qHTS assay to identify small molecule antagonists of the estrogen receptor beta (ER-beta) signaling pathway - cell viability counter screen (AID 1259382); further: series mostly up to about 92 µM; nearly all actives have a fitted effect of over 55% in size
Summary of the method: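 CellTiter-Glo ATP luminescence measured after the LiveBLAzer read in the same wells; ER-beta-UAS-bla HEK293T cells, 16 hr compound treatment with 1nM 17-beta-estradiol agonist at 37C, 5% CO2.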

[8] = qHTS assay to identify small molecule agonists or antagonists of the thyroid stimulating hormone receptor (TSHR) signaling pathway - wild type cell line counter screen (AID 1259384; calls by dose curve)
Summary of the method: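 Wild-type Hek293 cells, 800/well, 18 h at 37C, then compound with Ro20-1724 for 30 min RT. cAMP by HTRF (cAMP-d2/anti-cAMP cryptate), 1 h RT, fluorescence read. 15 concentrations, triplicates.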

[9] = target: Thyrotropin receptor (Homo sapiens) (UniProt P16473); assay: qHTS assay to identify small molecule antagonists of the thyroid stimulating hormone receptor (TSHR) signaling pathway (AID 1259385; calls by dose curve; further: nearly all actives have a fitted effect of over 20% in size)
Summary of the method: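 TSHR-HEK293 cells (800/well) plated 18 h, then compounds with Ro20-1724 and TSH at 1.5 ng/mL final, 30 min at room temperature. cAMP quantified by HTRF (cAMP-d2/anti-cAMP-cryptate, 1 h); 15 concentrations in triplicate.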

[10] = qHTS assay to identify small molecule agonists of the estrogen receptor alpha (ER-alpha) signaling pathway in the presence of an antagonist - cell viability counter screen (AID 1259386);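 further: cells exposed to compounds for 22 h at 37 °C before the viability read; nearly all actives have a fitted effect of over 30% in size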; further: potency means the concentration at half of the fitted maximal effect
Summary of the method: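 Using estrogen-depleted VM7Luc4E2 cells, the 15-concentration compound series was applied together with 10.0nM ICI-182,780 and incubated 22hr at 37C/5% CO2. Cell viability was then scored by CellTiter-Fluor.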

[11] = target: Progesterone receptor (Homo sapiens) (UniProt P06401); assay: qHTS assay to identify small molecule agonists of the progesterone receptor (PR) signaling pathway (AID 1346784; calls by dose curve; further: nearly all actives have a fitted effect of over 30% in size; further: potency means the concentration at half of the fitted maximal effect)
Summary of the method: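 PR-UAS-bla HEK 293T cells (beta-lactamase reporter under UAS) in 2% charcoal-stripped FBS, dosed with 23 nL compound after 6 hr, incubated 16hr at 37C. LiveBLAzer B/G FRET substrate added, fluorescence read after 2 hours.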

[12] = target: Progesterone receptor (Homo sapiens) (UniProt P06401); assay: qHTS assay to identify small molecule antagonists of the progesterone receptor (PR) signaling pathway (AID 1346795; active means well fitted inhibition curve with a large enough effect in the signal ratio in the repeat runs, not every such curve was filed as active; the % refers to the signal ratio)
Summary of the method: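 PR-UAS-bla HEK293T cells with beta-lactamase reporter under UAS control, in 2% charcoal-stripped FBS, treated with compounds plus 1 nM promegestone (R5020, final) for 16 hr at 37C. Read-out: FRET beta-lactamase substrate fluorescence after 2 hr at room temperature.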

[13] = qHTS assay to identify small molecule antagonists of the progesterone receptor (PR) signaling pathway - cell viability counter screen (AID 1346798); further: series mostly up to about 92 µM; nearly all actives have a fitted effect of over 50% in size
Summary of the method: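 PR-UAS-bla HEK293T cells, 3,000/well in 2% charcoal-stripped FBS medium, dosed with compounds plus R5020 agonist and incubated 16 h at 37C. Viability then measured in the same wells by CellTiter-Glo luminescence after 30 min at RT.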

[14] = qHTS assay to identify small molecule agonists of the progesterone receptor (PR) signaling pathway - cell viability counter screen (AID 1346799; calls by dose curve; further: nearly all actives have a fitted effect of over 45% in size)
Summary of the method: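 Counter screen in the PR-UAS-bla HEK293T wells (2% charcoal-stripped FBS, 16 h compound exposure at 37 C) after the bla read. CellTiter-Glo added, 30 min at room temperature, luminescence read as cell viability.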

[15] = qHTS assay to identify small molecule agonists of the TGF-beta/Smad signaling pathway - cell viability counter screen (AID 1346829); further: top concentration of the series differs between compounds; nearly all actives have a fitted effect of over 45% in size
Summary of the method: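 After overnight seating at 37 C and 5% CO2, reporter cells got compounds for 5 hr and FRET substrate for 2 hr; cell viability then came from CellTiter-Glo luminescence.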

[16] = qHTS assay to identify small molecule agonists of the TGF-beta/Smad signaling pathway (AID 1346859; active means well fitted activation curve with a large enough effect in the signal ratio in the repeat runs, not every such curve was filed as active; the % refers to the signal ratio; further: series mostly up to about 77 µM)
Summary of the method: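 SBE-bla HEK293T cells plated overnight, then compound exposure for 5 h at 37 C. Beta-lactamase reporter read with LiveBLAzer B/G FRET substrate after 2 h at room temperature, fluorescence at 405 nm excitation, 460/530 nm emission.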

[17] = target: Thyrotropin-releasing hormone receptor (Homo sapiens) (UniProt P34981); assay: qHTS assay to identify small molecule antagonists of the thyrotropin-releasing hormone receptor (TRHR) signaling pathway (AID 1346877; active means well fitted inhibition curve with a large enough effect in the repeat runs, not every such curve was filed as active; further: series mostly up to about 51 µM)
Summary of the method: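 Calcium signal in dye-loaded TRHR/HEK293 cells; compounds added 5 min before TRH (1 nM final); fluorescence monitored 3 min at 1 s steps.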

[18] = target: Androgen receptor (Homo sapiens) (UniProt P10275); assay: qHTS assay to identify small molecule agonists of the androgen receptor (AR) signaling pathway in the presence of an antagonist (AID 1259381; calls by dose curve; further: nearly all actives have a fitted effect of over 15% in size)
Summary of the method: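 Plated MDA-kb2 cells (3,000/well) were pre-incubated 5hr, given nilutamide (3.0uM final) or buffer, then dosed with compounds in DMSO at 15 concentrations. Luciferase activity was quantified by luminescence after 16hr at 37C.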

[19] = target: Estrogen receptor (Homo sapiens) (UniProt P03372); assay: qHTS assay to identify small molecule agonists of the estrogen receptor alpha (ER-alpha) signaling pathway in the presence of an antagonist (AID 1259383; calls by dose curve; further: top concentration of the series differs between compounds; nearly all actives have a fitted effect of over 15% in size)
Summary of the method: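 Luminescent ERE-luciferase reporter, VM7Luc4E2 cells (endogenous ER-alpha); 10.0nM ICI-182,780 final; 15-point compound titration; 22hr at 37C; ONE-Glo, 30min RT.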

[20] = qHTS assay to identify small molecule antagonists of the TGF-beta/Smad signaling pathway - cell viability counter screen (AID 1346824); further: nearly all actives have a fitted effect of over 50% in size
Summary of the method: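 SBE-bla HEK 293T cells, incubated overnight, then compound plus 0.25 ng/mL TGF-beta1 (stock added) for 5 hr at 37 C. Viability was read in the same wells by CellTiter-Glo luminescence after 30 min at room temperature.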

Measured: Potency

Thyrotropin receptor (Homo sapiens), sequence (P16473 whole entry, looked up): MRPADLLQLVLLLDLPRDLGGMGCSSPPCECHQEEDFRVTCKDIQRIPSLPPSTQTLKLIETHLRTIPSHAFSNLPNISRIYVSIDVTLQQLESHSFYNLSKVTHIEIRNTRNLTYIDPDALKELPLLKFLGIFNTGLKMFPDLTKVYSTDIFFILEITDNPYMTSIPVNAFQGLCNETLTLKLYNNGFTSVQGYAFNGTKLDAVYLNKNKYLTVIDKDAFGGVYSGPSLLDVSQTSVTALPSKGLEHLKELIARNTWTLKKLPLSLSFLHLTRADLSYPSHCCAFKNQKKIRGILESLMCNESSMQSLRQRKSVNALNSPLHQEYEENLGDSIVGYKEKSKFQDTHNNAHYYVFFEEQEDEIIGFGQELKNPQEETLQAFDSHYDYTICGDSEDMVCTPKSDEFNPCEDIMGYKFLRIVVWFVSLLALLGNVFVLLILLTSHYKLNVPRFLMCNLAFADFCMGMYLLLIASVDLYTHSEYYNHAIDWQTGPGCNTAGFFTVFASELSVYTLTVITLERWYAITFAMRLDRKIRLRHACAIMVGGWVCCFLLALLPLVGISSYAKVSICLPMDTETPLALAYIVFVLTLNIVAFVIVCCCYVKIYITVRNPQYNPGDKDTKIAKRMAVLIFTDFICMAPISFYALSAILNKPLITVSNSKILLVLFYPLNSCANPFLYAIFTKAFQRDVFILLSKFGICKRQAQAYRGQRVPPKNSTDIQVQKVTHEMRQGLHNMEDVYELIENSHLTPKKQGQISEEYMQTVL
Androgen receptor (Homo sapiens), sequence (P10275 whole entry, looked up): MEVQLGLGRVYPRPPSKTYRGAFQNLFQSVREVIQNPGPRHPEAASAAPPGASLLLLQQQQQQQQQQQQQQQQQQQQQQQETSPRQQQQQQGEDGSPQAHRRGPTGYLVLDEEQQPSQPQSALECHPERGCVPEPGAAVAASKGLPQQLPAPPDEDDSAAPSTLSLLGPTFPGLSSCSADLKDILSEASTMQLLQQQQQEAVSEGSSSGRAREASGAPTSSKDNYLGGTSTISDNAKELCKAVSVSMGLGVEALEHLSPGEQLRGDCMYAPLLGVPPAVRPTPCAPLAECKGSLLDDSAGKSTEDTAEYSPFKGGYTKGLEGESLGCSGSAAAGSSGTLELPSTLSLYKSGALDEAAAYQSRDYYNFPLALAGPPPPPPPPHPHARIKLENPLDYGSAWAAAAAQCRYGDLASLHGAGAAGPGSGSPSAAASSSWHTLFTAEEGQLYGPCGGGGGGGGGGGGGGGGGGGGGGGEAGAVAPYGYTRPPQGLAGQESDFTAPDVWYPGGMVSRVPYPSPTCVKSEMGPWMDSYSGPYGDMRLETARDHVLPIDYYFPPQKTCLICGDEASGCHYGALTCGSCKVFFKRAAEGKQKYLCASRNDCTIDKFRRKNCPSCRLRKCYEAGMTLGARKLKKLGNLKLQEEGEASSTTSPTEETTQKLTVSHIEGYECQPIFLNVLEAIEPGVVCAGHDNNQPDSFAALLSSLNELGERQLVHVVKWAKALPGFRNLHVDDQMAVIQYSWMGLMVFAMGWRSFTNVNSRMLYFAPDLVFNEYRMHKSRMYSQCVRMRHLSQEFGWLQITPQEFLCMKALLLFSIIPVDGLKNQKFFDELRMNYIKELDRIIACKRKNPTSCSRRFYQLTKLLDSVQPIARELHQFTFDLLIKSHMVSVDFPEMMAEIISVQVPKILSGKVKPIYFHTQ
Thyrotropin-releasing hormone receptor (Homo sapiens), sequence (P34981 whole entry, looked up): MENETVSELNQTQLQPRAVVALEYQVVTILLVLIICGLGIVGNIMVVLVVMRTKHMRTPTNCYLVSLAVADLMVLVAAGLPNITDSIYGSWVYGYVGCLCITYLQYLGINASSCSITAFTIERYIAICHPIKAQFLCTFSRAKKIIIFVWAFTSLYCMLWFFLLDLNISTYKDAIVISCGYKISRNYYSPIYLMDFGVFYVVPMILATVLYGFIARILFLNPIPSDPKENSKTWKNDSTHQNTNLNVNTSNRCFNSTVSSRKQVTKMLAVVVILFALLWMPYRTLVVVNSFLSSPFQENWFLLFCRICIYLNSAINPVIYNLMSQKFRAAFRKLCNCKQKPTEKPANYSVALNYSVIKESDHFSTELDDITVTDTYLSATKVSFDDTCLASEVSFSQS
Estrogen receptor beta (Homo sapiens), sequence (Q92731 whole entry, looked up): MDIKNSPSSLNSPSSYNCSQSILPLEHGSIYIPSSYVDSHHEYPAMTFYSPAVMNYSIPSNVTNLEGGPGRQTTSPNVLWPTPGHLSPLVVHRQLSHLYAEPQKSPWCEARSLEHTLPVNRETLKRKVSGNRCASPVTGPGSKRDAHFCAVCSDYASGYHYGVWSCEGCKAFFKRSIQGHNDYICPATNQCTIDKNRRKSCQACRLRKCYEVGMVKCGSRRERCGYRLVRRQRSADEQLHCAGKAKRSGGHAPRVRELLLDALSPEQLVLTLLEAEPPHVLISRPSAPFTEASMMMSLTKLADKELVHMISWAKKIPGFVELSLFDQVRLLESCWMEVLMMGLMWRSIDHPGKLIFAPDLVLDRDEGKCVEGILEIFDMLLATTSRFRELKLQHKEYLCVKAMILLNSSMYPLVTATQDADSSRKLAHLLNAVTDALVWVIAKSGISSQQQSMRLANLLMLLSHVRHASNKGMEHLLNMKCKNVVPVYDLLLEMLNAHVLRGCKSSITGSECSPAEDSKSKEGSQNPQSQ
Progesterone receptor (Homo sapiens), sequence (P06401 whole entry, looked up): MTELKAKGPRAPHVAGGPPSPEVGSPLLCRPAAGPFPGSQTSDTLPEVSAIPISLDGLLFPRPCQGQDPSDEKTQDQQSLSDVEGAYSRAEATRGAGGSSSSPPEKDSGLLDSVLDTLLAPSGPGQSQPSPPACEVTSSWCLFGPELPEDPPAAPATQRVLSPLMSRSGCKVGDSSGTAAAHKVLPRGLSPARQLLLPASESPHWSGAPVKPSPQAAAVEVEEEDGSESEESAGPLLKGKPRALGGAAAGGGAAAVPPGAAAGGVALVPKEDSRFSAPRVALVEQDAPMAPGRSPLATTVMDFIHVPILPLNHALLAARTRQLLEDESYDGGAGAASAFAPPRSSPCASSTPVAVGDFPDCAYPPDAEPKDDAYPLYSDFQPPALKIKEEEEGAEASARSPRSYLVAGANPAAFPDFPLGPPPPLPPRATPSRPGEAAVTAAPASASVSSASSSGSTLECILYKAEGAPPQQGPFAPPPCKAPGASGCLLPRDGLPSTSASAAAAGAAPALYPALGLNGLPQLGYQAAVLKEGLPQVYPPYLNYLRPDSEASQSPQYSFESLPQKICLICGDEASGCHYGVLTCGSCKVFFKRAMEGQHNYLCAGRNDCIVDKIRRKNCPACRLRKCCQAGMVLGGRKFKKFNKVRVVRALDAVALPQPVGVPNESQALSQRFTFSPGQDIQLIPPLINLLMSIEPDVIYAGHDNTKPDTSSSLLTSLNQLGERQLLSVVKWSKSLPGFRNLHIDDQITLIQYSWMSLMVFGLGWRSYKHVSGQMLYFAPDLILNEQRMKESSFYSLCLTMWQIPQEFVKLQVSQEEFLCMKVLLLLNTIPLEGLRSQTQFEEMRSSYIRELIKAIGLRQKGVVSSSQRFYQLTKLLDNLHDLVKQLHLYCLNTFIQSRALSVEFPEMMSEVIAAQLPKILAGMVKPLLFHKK
Estrogen receptor (Homo sapiens), sequence (P03372 whole entry, looked up): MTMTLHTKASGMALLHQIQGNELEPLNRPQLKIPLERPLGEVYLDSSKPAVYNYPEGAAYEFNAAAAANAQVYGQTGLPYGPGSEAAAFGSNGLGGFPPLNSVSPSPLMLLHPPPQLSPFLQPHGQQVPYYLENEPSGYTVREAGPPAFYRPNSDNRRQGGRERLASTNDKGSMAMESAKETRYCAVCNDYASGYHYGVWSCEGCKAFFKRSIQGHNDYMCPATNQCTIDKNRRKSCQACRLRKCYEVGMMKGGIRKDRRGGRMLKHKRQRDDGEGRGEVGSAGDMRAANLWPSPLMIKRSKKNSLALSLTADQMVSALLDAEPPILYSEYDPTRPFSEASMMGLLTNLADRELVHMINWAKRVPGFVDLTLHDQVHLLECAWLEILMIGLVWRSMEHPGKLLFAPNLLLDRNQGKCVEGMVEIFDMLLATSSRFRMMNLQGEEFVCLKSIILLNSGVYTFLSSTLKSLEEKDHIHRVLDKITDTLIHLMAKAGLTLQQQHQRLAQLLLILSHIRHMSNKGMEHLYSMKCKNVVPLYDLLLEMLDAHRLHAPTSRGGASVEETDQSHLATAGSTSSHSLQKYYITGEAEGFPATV

Cc1cc(O)cc(C)c1Cl
active: [2] 3.06 µM
not listed: [18] | [19] | [20]
inactive: all other assays above

OCC1CCCO1 (centres undefined)
not listed: [8] | [9]
inactive: all other assays above

Cc1ccc(C(=O)O)o1
not listed: [17] | [18] | [19]
inactive: all other assays above

CC(C)(CO)COC(=O)C(C)(C)CO
inactive: all assays above

Cc1ccc(C)c(C)c1
not listed: [20]
inactive: all other assays above

O=C(O)c1ccc([N+](=O)[O-])cc1
not listed: [8] | [9] | [18] | [19]
inactive: all other assays above

CCCCCCCCCCCCOCC1CO1 (centres undefined)
not listed: [18]
inactive: all other assays above

ClC1=C(Cl)C(Cl)(Cl)C(Cl)=C1Cl
active: [5] 43.3 µM
not listed: [6] | [18]
inactive: all other assays above

O=C(c1cc(O)c(O)c(O)c1)c1ccc(O)c(O)c1O
34.4 µM (active) and inactive: [2]
active: [5] 27.3 µM | [10] 34.3 µM and 30.6 µM
not listed: [8] | [9] | [18]
inactive: all other assays above

NCCNCCNCCNCCN
not listed: [17] | [19] | [20]
inactive: all other assays above

Nc1c(S(=O)(=O)O)cc(Br)c2c1C(=O)c1ccccc1C2=O
active: [5] 27.3 µM | [10] 30.6 µM
not listed: [18] | [20]
inactive: all other assays above

CC1(C)O[C@@H]2C[C@H]3[C@@H]4C[C@H](F)C5=CC(=O)CC[C@]5(C)[C@H]4[C@@H](O)C[C@]3(C)[C@]2(C(=O)CO)O1
active: [11] 5.4 nM and 6 nM
not listed: [6] | [18]
inactive: all other assays above

CC1=CC[C@H]2C[C@@H]1C2(C)C
not listed: [18]
inactive: all other assays above

COC(=O)c1ccccc1O
not listed: [12] | [18] | [20]
inactive: all other assays above

CC(=O)Nc1ccc(C(=O)O)cc1
not listed: [18]
inactive: all other assays above
